Screens: PubChem, Broad Institute
aSyn UTR act = Activators via SNCA 5'UTR binding, MLPCN; alpha-synuclein 5'UTR reporter, activators screen; AID 1814, 2009; activity score, % (tested at 7.5 µM), hits read low; 7.1% of 300,000 active; in the data active = activity score below about -60%
Each line names hits and unclear results; the compound was inactive in the other large screens. Only a sample is shown.

COc1ccc(Nc2oc(-c3ccc(OC)cc3)nc2C#N)cc1	aSyn UTR act -132.4
Cc1cc(C)n2nc(-c3cccc(Br)c3)cc2n1	aSyn UTR act -114
CC(C)c1ccc(NC(=O)COc2ccccc2)cc1	aSyn UTR act -124
O=C(Nc1cccnc1)c1cnc2ccccc2n1	aSyn UTR act -73
COc1ccc(NC(=O)/C(C#N)=C\c2ccc(N3CCOCC3)o2)cc1	aSyn UTR act -95
O=C(NNc1ncnc2c1cnn2-c1cccc(Cl)c1)c1ccco1	aSyn UTR act -158
COc1ccccc1N1CCN(C(=O)c2c(-c3ccccc3)noc2C)CC1	aSyn UTR act -78
COCCCN=C1NN=C(c2cc(C)n(Cc3ccco3)c2C)CS1	none
O=C(NC1=NCCS1)c1ccc(Cl)cc1	aSyn UTR act -180
Cc1ccc(NC(=O)Nc2ccc(F)cc2)cc1Cl	aSyn UTR act -130
CCN(CC)c1ccc(NC(=O)c2ccc3c(c2)OCO3)cc1	aSyn UTR act -133.0
CN(C(=O)COc1ccccc1C(=O)NCCc1ccccc1)c1ccccc1	aSyn UTR act -98
COc1ccc(C([O-])=Nc2ccc[n+](-c3nc4ccccc4nc3NS(=O)(=O)c3ccccc3)c2)cc1	none
O=C(Nc1ccccc1Cl)c1csc(-c2cccnc2)n1	aSyn UTR act -69.9
C/C(=N/OCC(=O)Nc1ccccc1)c1cccs1	aSyn UTR act -131
CN(C)c1ccc(/C=C(\C#N)c2ccccn2)cc1	none
Brc1ccccc1-n1nnc(-c2nccs2)n1	aSyn UTR act -97
COc1nc(-c2ccccc2)ccc1-c1noc(-c2ccccc2)n1	aSyn UTR act -94
O=C(N/N=C/c1ccc2c(c1)OCO2)c1cccs1	aSyn UTR act -135
Cc1nc(NC(=O)CSc2nnnn2C)sc1C	aSyn UTR act -121
O=c1c2ccccc2sn1-c1ccccc1	aSyn UTR act -115.1
O=C(O)CCCN1C(=O)/C(=C/c2ccc(-c3nc4ccccc4s3)o2)SC1=S	aSyn UTR act -76
Cc1c(C(=O)Nc2cccnc2)oc2ccc(Br)cc12	aSyn UTR act -246
CCOC(=O)c1ccc(-c2ccc(/C=N/NC(=O)Cc3nnc(N)s3)o2)cc1	aSyn UTR act -83
O=C(CN1CC(=O)Oc2ccccc21)OCC(=O)c1cccc(Br)c1	aSyn UTR act -66
Fc1ccc(N2Cc3ccsc3C=N2)cc1	aSyn UTR act -64.0
CCOc1ccc(/C=N/NC(=O)Cc2cccs2)cc1	aSyn UTR act -85
O=C(NC12CC3CC(CC(C3)C1)C2)c1ccc(-c2ccc(Br)cc2)o1	aSyn UTR act -246
O=C1CC(c2ccc3c(c2)OCCO3)Oc2ccccc21 (stereo not given)	aSyn UTR act -209
CCN(CC)Cc1c(O)ccc2c(=O)c(-c3ccccc3)coc12	aSyn UTR act -64
Clc1ccc(CO/N=C2\CCCc3nonc32)cc1	aSyn UTR act -70
CCOc1ccc(/C=C/C(=O)c2ccccc2)cc1OC	aSyn UTR act -112
COc1ccc(C2NN=C(c3ccc(C)cc3)S2)cc1OC (stereo not given)	aSyn UTR act -144
COc1cc(OC)nc(NC(=S)NC(=O)c2ccccc2)n1	aSyn UTR act -69.1
CCc1ccc(C(=O)COC(=O)c2ccc(-c3nnc(-c4ccccc4)o3)cc2)cc1	aSyn UTR act -161.2
COc1ccc(CNc2ccc([N+](=O)[O-])cn2)cc1	aSyn UTR act -137
CCOC(=O)c1ccccc1NC(=O)Cn1c(-c2nonc2N)nc2ccccc21	none
CC1CN(C(=O)c2cccc(COc3ccccc3Cl)c2)CC(C)O1 (stereo not given)	aSyn UTR act -145
Nc1nc(N)nc(-c2ccc(Cl)cc2)n1	aSyn UTR act -112
COc1ccccc1N1CCN(Cc2ccc(O)c3ncccc23)CC1	none
COc1ccc(NC2CC(=O)N(C(C)C)C2=O)cc1 (stereo not given)	aSyn UTR act -150
O=C(/C=C/Nc1ccccc1O)c1ccco1	aSyn UTR act -87
COCCCNc1nnc(Cc2ccc(Cl)cc2)c(=O)[nH]1	none
Nc1ccc2oc(-c3cccc4ccccc34)nc2c1	none
N#Cc1cn(-c2ccccc2)nc1-c1ccccc1	aSyn UTR act -78
CCOC(=O)c1[nH]c2ccccc2c1NC(=S)Nc1ccccc1	aSyn UTR act -70
CCN1CCN(c2ccc(NC(=O)c3ccc([N+](=O)[O-])o3)cc2Cl)CC1	none
CC(C)C(=O)Nc1ccc(C(=O)Nc2nnc(C(C)C)s2)cc1	aSyn UTR act -107
O=C(N/N=C/c1c(O)ccc2ccccc12)c1cccc(C(F)(F)F)c1	none
O=C(COC(=O)c1ccc2c(c1Cl)C(=O)c1ccccc1C2=O)NC1CC1	aSyn UTR act -66
Cc1ccc2c(c1)C(N1CCCC1=O)CC(c1ccco1)N2 (stereo not given)	aSyn UTR act -171.4
Cn1ccnc1SCc1cn2ccccc2n1	aSyn UTR act -105
Cc1ccc(C2=N/C(=C\N(C)C)C(=O)O2)cc1	aSyn UTR act -144.4
NNc1nc(Nc2ccccc2)nc(Nc2ccccc2)n1	aSyn UTR act -117
CC(C)(C)C(=O)OCc1nc(-c2ccc(F)cc2)cs1	aSyn UTR act -106
Cc1cc(NC(=O)C2COc3ccccc3O2)no1 (stereo not given)	aSyn UTR act -114.7
Cc1c(Cl)cccc1NC(=O)c1cc(-c2ccco2)on1	aSyn UTR act -108
COC(=O)c1ccc(OS(=O)(=O)N(C)C)cc1	aSyn UTR act -88
CCOc1ccc(S(=O)(=O)Nc2cc(OC)ccc2OC)cc1	none
O=C1C(C=Nc2ccccc2)=C(O)c2ccccc21	aSyn UTR act -78
O=C(CSc1nnc(SCc2cccc3ccccc23)s1)N/N=C/c1c[nH]c2ccccc12	aSyn UTR act -78
Cc1csc(NC(=O)c2nc3nc(C)cc(C)n3n2)n1	aSyn UTR act -90.0
O=C1CCCc2nc(N3CCN(C(=O)c4ccco4)CC3)ncc21	aSyn UTR act -93
CC1=CC(c2ccccc2)=Nc2ccc(C)cc2N1	aSyn UTR act -151
O=C(O)c1ccc(N/N=C/c2cn(Cc3ccc(F)cc3)c3ccccc23)cc1	aSyn UTR act -68.9
Cc1ccc(/C(O)=C2\C(=O)C(=O)N(Cc3cccnc3)C2c2ccccc2[N+](=O)[O-])cc1 (stereo not given)	aSyn UTR act -99
CC(C)(C)NC(=O)C(c1ccncc1)N(Cc1ccco1)C(=O)c1ccc(-c2ccccc2)[nH]1 (stereo not given)	aSyn UTR act -83
COc1cccc(C(=O)Nc2ccc3c(c2)C(=O)c2ccccc2C3=O)c1	aSyn UTR act -164
O=C(Nc1ccc2c(c1)OCO2)C1COc2ccccc2O1 (stereo not given)	aSyn UTR act -177.1
Cc1nc2c(-c3ccccc3)c(C)nn2c(N)c1-c1ccccc1	aSyn UTR act -137
O=C(NCCc1ccccc1)c1ccc2c(c1)OCCCO2	none
CC(=O)C1=C(O)C(=O)N(c2ccc(Br)cn2)C1c1ccc(Br)cc1 (stereo not given)	aSyn UTR act -101
c1ccc2nc(-c3ccc(N4CCOCC4)cc3)ccc2c1	none
NC(=S)Cc1nc(-c2ccc(Cl)cc2)cs1	aSyn UTR act -104
CC1=NN(c2ccc(C)cc2)C(=O)/C1=C\c1ccc(Br)s1	aSyn UTR act -66
O=C1CC(c2cc(Br)ccc2F)c2cc3c(cc2N1)CCC3 (stereo not given)	none
O=C(N/N=C/c1ccc(OC(=O)c2ccccc2Cl)cc1)c1ccccn1	aSyn UTR act -112
O=C(N/N=C/c1ccccc1Cl)c1ccc(F)cc1	aSyn UTR act -189.0
C=CCN1C(=O)CS/C1=N\N=C\c1cccc([N+](=O)[O-])c1	aSyn UTR act -72.7
Cc1nc(NC(=O)c2ccc(Br)o2)sc1C	aSyn UTR act -129.4
C(=C\c1ccncc1)/c1ccccc1	aSyn UTR act -73.3
